# According to PubChem BioAssay (NCI):
# The panel holds about 79,000 compounds, 15% with a hit somewhere; the sample as a whole holds those more often. The source made the active and inactive calls. Rule as the data show it: active = growth inhibition above about 70%; inactive = the rest.
# Experiment: NCI Yeast Anticancer Drug Screen. Data for the mlh1 rad18 strain (AID 175)
# Conditions: S. cerevisiae mlh1 rad18 strain growth inhibition; at 50.0 µM; active compounds read high
# In short: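 Test agents were incubated with a yeast strain of defined genotype (DNA damage repair defect). Inhibition of growth was derived by comparison with vehicle-exposed cultures.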
row,SMILES,growth inhibition
1,CCOC(=O)Nc1cc2c(c(N)n1)N=C(c1ccc(OC)cc1)CN2,11.2% (inactive)
2,CC(C)Oc1c(N(C)CCO)c2cc(Cl)ccc2oc1=O,3.05% (inactive)
3,OC/C(I)=C(I)\C(I)=C(\I)CO,99.4% (active)
4,C=C(C)COB(OCC(=C)C)OCC(=C)C,-16.2% (inactive)
